Consider 34 compounds from ChEMBL document CHEMBL1961873, “Compounds: GSK PKIS; Assays: Nanosyn kinase panel” (2012).

The inhibition is the relative decrease from the control value, in per cent.

For assay [1], the target named is T1, Interleukin-1 receptor-associated kinase 4 (Homo sapiens) (UniProt Q9NWZ3).
T1 sequence (whole entry): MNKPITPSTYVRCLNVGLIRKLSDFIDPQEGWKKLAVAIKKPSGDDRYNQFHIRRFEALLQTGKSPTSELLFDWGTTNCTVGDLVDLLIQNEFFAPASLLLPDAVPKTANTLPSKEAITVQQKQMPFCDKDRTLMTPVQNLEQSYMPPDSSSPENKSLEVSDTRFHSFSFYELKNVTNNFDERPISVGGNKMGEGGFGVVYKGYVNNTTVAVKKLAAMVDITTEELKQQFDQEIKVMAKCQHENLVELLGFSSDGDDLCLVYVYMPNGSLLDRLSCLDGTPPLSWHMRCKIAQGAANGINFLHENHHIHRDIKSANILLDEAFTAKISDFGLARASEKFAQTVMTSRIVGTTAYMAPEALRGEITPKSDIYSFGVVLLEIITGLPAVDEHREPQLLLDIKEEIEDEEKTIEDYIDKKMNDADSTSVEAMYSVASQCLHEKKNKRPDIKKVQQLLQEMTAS
The following applies: at 0.1 µM.

The target of assay [2] is T1, Interleukin-1 receptor-associated kinase 4 (Homo sapiens). The following applies: at 1 µM.
In assay [3] the target is Leucine-rich repeat serine/threonine-protein kinase 2 (Homo sapiens) (UniProt Q5S007). Conditions: at 0.1 µM.
Assay [4] has the same target. Conditions: at 1 µM.
The subject of assay [5] is Leucine-rich repeat serine/threonine-protein kinase 2 (Homo sapiens), Q5S007 [G2019S]. Conditions: at 0.1 µM.
Assay [6] shares this test system. Conditions: at 1 µM.
Assay [7] has as its target RAF proto-oncogene serine/threonine-protein kinase (Homo sapiens) (UniProt P04049). The following applies: at 1 µM.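 Note: values are the mean percent inhibition of CRAF.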

Leucine-rich repeat serine/threonine-protein kinase 2 (Homo sapiens), sequence (Q5S007 whole entry): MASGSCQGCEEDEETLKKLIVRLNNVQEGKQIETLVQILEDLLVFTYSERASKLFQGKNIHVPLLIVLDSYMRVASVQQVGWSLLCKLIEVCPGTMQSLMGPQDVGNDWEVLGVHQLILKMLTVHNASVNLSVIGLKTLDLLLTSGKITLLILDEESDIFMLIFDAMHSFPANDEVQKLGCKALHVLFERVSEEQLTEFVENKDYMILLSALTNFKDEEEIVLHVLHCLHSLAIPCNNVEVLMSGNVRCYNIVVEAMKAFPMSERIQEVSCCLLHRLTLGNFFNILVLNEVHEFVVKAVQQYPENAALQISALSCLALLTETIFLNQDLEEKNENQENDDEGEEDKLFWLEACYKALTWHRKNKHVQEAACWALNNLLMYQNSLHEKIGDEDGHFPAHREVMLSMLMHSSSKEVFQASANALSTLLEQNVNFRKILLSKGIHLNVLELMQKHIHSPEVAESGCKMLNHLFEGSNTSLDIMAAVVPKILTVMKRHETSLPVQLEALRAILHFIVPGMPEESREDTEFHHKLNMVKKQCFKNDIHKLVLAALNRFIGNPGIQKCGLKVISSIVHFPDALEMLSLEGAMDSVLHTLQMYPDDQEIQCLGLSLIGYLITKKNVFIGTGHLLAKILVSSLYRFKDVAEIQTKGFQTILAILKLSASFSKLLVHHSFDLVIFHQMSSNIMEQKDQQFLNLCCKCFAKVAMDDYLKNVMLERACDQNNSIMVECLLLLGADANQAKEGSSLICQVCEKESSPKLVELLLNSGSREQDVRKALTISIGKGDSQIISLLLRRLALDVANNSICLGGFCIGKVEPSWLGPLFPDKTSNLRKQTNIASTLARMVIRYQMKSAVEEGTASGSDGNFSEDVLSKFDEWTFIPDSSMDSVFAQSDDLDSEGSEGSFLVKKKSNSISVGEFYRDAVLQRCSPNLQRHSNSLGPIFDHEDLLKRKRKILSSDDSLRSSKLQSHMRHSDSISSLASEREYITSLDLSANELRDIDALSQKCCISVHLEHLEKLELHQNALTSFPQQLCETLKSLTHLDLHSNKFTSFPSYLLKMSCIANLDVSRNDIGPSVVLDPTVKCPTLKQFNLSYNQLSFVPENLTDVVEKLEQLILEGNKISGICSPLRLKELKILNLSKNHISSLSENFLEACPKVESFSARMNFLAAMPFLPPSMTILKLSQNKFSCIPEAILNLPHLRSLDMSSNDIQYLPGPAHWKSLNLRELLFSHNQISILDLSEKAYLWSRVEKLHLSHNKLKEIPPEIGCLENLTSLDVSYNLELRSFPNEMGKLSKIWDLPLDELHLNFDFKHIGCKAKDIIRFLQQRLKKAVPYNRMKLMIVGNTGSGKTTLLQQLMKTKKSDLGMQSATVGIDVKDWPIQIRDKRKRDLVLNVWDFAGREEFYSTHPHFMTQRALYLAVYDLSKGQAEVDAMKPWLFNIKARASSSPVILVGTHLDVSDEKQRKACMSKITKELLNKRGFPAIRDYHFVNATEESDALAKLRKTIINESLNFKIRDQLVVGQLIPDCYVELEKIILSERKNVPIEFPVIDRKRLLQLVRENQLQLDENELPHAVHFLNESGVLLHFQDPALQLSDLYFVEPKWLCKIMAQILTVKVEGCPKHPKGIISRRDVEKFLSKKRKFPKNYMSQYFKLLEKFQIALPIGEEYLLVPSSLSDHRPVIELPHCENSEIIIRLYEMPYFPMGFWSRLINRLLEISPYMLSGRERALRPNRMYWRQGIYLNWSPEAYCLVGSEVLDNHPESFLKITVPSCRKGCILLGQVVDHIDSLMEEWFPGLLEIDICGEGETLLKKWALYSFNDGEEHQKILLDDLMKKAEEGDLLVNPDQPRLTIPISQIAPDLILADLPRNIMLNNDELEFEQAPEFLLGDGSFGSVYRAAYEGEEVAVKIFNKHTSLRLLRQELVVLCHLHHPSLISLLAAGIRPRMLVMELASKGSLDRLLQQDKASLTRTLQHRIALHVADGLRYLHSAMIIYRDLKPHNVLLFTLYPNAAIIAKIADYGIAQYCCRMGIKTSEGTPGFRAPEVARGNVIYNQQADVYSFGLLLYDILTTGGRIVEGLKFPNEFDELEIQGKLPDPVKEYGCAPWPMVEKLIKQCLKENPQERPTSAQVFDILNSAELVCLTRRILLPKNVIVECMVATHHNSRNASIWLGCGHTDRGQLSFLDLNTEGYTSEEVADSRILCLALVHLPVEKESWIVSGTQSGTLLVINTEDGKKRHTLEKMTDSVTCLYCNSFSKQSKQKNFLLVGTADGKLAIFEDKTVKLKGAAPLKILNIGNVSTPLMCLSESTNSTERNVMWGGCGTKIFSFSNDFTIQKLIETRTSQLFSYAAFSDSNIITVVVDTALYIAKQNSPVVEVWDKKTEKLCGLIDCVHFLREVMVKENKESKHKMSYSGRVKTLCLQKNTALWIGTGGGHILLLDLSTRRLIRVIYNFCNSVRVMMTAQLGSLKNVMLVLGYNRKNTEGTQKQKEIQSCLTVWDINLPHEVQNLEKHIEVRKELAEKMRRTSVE
RAF proto-oncogene serine/threonine-protein kinase (Homo sapiens), sequence (P04049 whole entry): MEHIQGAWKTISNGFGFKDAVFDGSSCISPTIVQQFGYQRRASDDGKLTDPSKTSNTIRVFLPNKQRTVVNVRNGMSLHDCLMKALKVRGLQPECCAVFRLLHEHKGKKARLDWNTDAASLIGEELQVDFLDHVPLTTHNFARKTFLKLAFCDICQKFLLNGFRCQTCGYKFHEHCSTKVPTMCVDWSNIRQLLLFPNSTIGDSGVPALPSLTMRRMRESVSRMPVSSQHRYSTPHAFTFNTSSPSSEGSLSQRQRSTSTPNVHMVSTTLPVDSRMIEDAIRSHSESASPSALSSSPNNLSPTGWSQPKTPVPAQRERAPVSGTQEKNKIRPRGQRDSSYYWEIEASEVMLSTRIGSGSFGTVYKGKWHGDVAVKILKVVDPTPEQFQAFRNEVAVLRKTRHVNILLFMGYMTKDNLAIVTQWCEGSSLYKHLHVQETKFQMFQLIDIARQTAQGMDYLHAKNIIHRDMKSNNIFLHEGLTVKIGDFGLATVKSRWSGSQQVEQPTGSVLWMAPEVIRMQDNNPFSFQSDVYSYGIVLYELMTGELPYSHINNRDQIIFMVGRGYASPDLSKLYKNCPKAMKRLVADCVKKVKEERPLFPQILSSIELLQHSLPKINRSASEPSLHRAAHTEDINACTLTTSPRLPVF
Leucine-rich repeat serine/threonine-protein kinase 2 (Homo sapiens), Q5S007 [G2019S], sequence (Q5S007 whole entry G2019S): as the sequence (Q5S007 whole entry) above, with G2019S counted along it

Take `COc1cccc(-c2c[nH]c3c(N/N=C/c4ccncc4)ncnc23)c1`: the inhibition is -2.59% in assay [1]; 5.06% in assay [2]; 4.34% in assay [3]; 14% in assay [4]; 5.22% in assay [5]; 25.9% in assay [6].
On to `COc1cc(/C=N/Nc2ncnc3[nH]ncc23)ccc1O`, for which the inhibition in assay [7] was 6.28%; in assay [1], -2.65%; in assay [2], 4.43%; in assay [3], 5.72%; in assay [4], 17.5%; in assay [5], 10%. Further, the inhibition in assay [6] was 45.2%.
For `N#Cc1c(NC(=O)CN2CCOCC2)sc2c1CCCC2`, the inhibition in assay [7] is -1.23%; in assay [1], 1.87%; in assay [2], 2.93%; in assay [3] it was 2.88%; in assay [4], 8.63%; in assay [5], 3.95%. Besides, the inhibition in assay [6] came to 8.85%.
On to `COC(=O)Nc1nc2ccc(S(=O)(=O)c3ccc(NC(=O)Nc4cc(C(F)(F)F)ccc4F)cc3)cc2[nH]1`, for which the inhibition in assay [7] was -2.68%; in assay [1], 2.19%; in assay [2], 1.11%; in assay [3] it was 4.08%; in assay [4] it was 3.21%; in assay [5], 2.36%. Further, the inhibition in assay [6] was determined as 6.79%.
For `c1ccc(-c2nc3n(c2-c2ccc4c(c2)OCO4)CCC3)nc1`, the inhibition is -1.34% in assay [7]; 0.9% in assay [1]; 0.56% in assay [2]; 1.19% in assay [3]; 3.89% in assay [4]; 2.25% in assay [5]. Moreover, the inhibition in assay [6] was found to be 3.64%.
`CCN(CC)S(=O)(=O)c1ccc(OC)c(Nc2ncc(-c3ccccc3)o2)c1`: the inhibition in assay [7] is -0.65%; in assay [1] it was 0.75%; in assay [2], 0.8%; in assay [3] it was 2.62%; in assay [4], 5.16%; in assay [5], 1.76%. Besides, the inhibition in assay [6] is 9.32%.
In the case of `CCn1c(-c2nonc2N)nc2cnc(Oc3cccc(NC(=O)c4ccc(N(C)C)cc4)c3)cc21`, the inhibition was -4.15% in assay [7]; 0.85% in assay [1]; 0.95% in assay [2]; 2.37% in assay [3]; 6.56% in assay [4]; 5.49% in assay [5]. Moreover, the inhibition in assay [6] came to 27.4%.
For `CCNC(=O)O[C@H]1CN[C@H](C#Cc2cc3ncnc(Nc4ccc(OCc5cccc(F)c5)c(Cl)c4)c3s2)C1`, the inhibition is -5.34% in assay [1]; 6.03% in assay [2]; 3.12% in assay [3]; 4.18% in assay [4]; 2.44% in assay [5]; 6.88% in assay [6].
As to `COc1ccc(-c2cc(-c3c[nH]nc3-c3ccccn3)ccn2)cc1`, the inhibition was 0.07% in assay [7]; -2.78% in assay [1]; 2.03% in assay [2]; 2.47% in assay [3]; 7.04% in assay [4]; 4.82% in assay [5]. Further, in assay [6], the inhibition was 7.48%.
As to `COC(=O)c1sc(-n2cnc3cc(OC)c(OC)cc32)cc1OCc1ccccc1C(F)(F)F`, the inhibition in assay [7] was 3.19%; in assay [1], -0.1%; in assay [2] it was 1.88%; in assay [3], 4.15%; in assay [4] it was 10.7%; in assay [5], 4.24%. The inhibition in assay [6] was found to be 19.4%.
Regarding `COc1cccc(-n2ncc3c(N/N=C/c4ccc(F)cc4)ncnc32)c1`, the inhibition in assay [1] was -3.94%; in assay [2], 1.4%; in assay [3] it was 1.96%; in assay [4], 6.79%; in assay [5] it was 5.09%; in assay [6], 8.94%.
Regarding `Cc1cccc2c1NC(=O)/C2=N\Nc1ccc(S(N)(=O)=O)cc1`, the inhibition was -0.09% in assay [1]; 1.25% in assay [2]; 2.99% in assay [3]; 7.1% in assay [4]; 2.75% in assay [5]; 10.2% in assay [6].
With `COc1ccc(-c2cc3c(N)ncnc3o2)cc1`, the inhibition in assay [7] was -0.66%; in assay [1], -0.28%; in assay [2], 0.08%; in assay [3], 0.9%; in assay [4], 3.63%; in assay [5], 1.45%. For the same compound, in assay [6], the inhibition stood at 2.82%.
In the case of `COc1cc2c(cc1Nc1nc(Nc3ccsc3C(N)=O)c3cc[nH]c3n1)N(C(=O)CN(C)C)CCC2(C)C`, the inhibition in assay [7] is -0.27%; in assay [1] it was -1.47%; in assay [2], 2.28%; in assay [3], 90.7%; in assay [4] it was 98%; in assay [5], 85.4%. Moreover, the inhibition in assay [6] worked out at 93.9%.
Turning to `[O-][S+]1CCN(Cc2ccc(-c3ccc4ncnc(Nc5ccc(OCc6cccc(F)c6)c(Cl)c5)c4c3)o2)CC1`, the inhibition was -3.13% in assay [7]; 1.66% in assay [1]; 1.66% in assay [2]; 3.74% in assay [3]; 3.96% in assay [4]; 6.35% in assay [5]. Besides, the inhibition in assay [6] came out at 11.4%.
Regarding `c1cc(-c2cnn3nc(N4CCOCC4)ccc23)nc(NC2CC2)n1`, the inhibition was -3.02% in assay [1]; 4.62% in assay [2]; 4.63% in assay [3]; 16.4% in assay [4]; 6.59% in assay [5]; 37.2% in assay [6].
In the case of `Clc1ccc(-c2nn3ncccc3c2-c2ccnc(Nc3ccccc3)n2)cc1`, the inhibition in assay [7] is -3.34%; in assay [1], -3.75%; in assay [2] it was 1.51%; in assay [3], 1.23%; in assay [4], 5.86%; in assay [5] it was 3.01%. Besides, the inhibition in assay [6] is 8.26%.
As for `Nc1nc(-c2cccc(Cl)c2)c(-c2ccc3ncccc3n2)s1`, the inhibition was -0.32% in assay [7]; 3.86% in assay [1]; 2.05% in assay [2]; 3.53% in assay [3]; 7.21% in assay [4]; 6.96% in assay [5]. In assay [6], the inhibition came to 9.35%.
On to `Fc1cccc(COc2ccc(Nc3ncnc4sc(-c5ccco5)cc34)cc2Cl)c1`, for which the inhibition in assay [7] was 0.89%; in assay [1], 0.84%; in assay [2] it was 1.26%; in assay [3], 3.64%; in assay [4], 6.42%; in assay [5], 5.67%. Besides, the inhibition in assay [6] came out at 9.11%.
With `Cc1ccc(O)cc1Nc1ccnc2cc(-c3ccccn3)ccc12`, the inhibition was -3.41% in assay [1]; 2.33% in assay [2]; 5.01% in assay [3]; 11.4% in assay [4]; 7.5% in assay [5]; 31.1% in assay [6].
In the case of `CS(=O)(=O)CCNCc1coc(-c2ccc3ncnc(Nc4ccc(OCc5ccccc5)cc4)c3c2)c1`, the inhibition was found to be 2.03% in assay [7]; 1.8% in assay [1]; 2.23% in assay [2]; 0.86% in assay [3]; 5.65% in assay [4]; 1.72% in assay [5]. In addition, the inhibition in assay [6] was 5.71%.
Take `Nc1nc(-c2ccc(F)cc2)c(-c2ccc3ncccc3n2)s1`: the inhibition was -6.29% in assay [7]; 3.41% in assay [1]; 2.12% in assay [2]; 1.84% in assay [3]; 6.21% in assay [4]; 4.54% in assay [5]. The inhibition in assay [6] stood at 10.2%.
On to `NC(=O)c1sc(-n2cnc3ccc(C(F)(F)F)cc32)cc1OCc1ccccc1Br`, for which the inhibition is -3.37% in assay [7]; 0.72% in assay [1]; 1.61% in assay [2]; 1.61% in assay [3]; 6.09% in assay [4]; 2.3% in assay [5]. Further, the inhibition in assay [6] worked out at 12.8%.
Regarding `CCCN(CCS(C)(=O)=O)Cc1ccc(-c2ccc3ncnc(Nc4ccc(OCc5cccc(F)c5)c(Cl)c4)c3c2)o1`, the inhibition in assay [7] was -0.27%; in assay [1] it was -3.12%; in assay [2], 0.98%; in assay [3] it was 3.72%; in assay [4], 4.95%; in assay [5], 4.3%. For the same compound, the inhibition in assay [6] was 6.74%.
Regarding `Fc1ccc(-c2nn3ccccc3c2-c2ccncc2)cc1`, the inhibition in assay [7] is -9.31%; in assay [1], 2.69%; in assay [2], 0.14%; in assay [3], 1.66%; in assay [4], 3.74%; in assay [5], 1.38%. Moreover, in assay [6], the inhibition was found to be 4.57%.
Turning to `COc1ccc2c(-c3ccnc(Nc4cccc(OC(F)(F)F)c4)n3)cnn2n1`, the inhibition in assay [1] was -3.64%; in assay [2], 2.91%; in assay [3], 5.25%; in assay [4], 14.5%; in assay [5] it was 8.08%; in assay [6], 39.3%.
With `CCCN1CCC(c2ccc(Nc3nc(Nc4cc(F)ccc4C(N)=O)c4cc[nH]c4n3)c(OC)c2)CC1`, the inhibition in assay [7] worked out at 17.1%; in assay [1], 3.12%; in assay [2] it was 3.69%; in assay [3] it was 85.5%; in assay [4], 89.7%; in assay [5], 79.9%. Also, in assay [6], the inhibition worked out at 64.4%.
As for `COc1ccc2[nH]c3c4[nH]c5ccc(OC)cc5c4c4c(c3c2c1)C(=O)NC4=O`, the inhibition in assay [7] is -1.59%; in assay [1], -1.07%; in assay [2], 4.52%; in assay [3], 20.8%; in assay [4] it was 24.3%; in assay [5] it was 61%. In addition, the inhibition in assay [6] worked out at 63.2%.
Consider `CC1=C(C(=O)Nc2cc(Cl)c3[nH]ncc3c2)C(c2ccc(C(F)(F)F)cc2)CC(=O)N1` (stereo not drawn), for which the inhibition in assay [7] was -5.81%; in assay [1] it was 2.04%; in assay [2], 1.44%; in assay [3] it was 2.62%; in assay [4] it was 4.9%; in assay [5], 4.35%. Moreover, the inhibition in assay [6] is 12.6%.
For `NS(=O)(=O)c1ccc(Nc2ncc(-c3ccccc3)o2)cc1`, the inhibition in assay [7] was -4.28%; in assay [1], -2.68%; in assay [2], 1.92%; in assay [3] it was 3.47%; in assay [4], 15%; in assay [5], 5.15%. Moreover, in assay [6], the inhibition stood at 19.4%.
As to `Cc1ccc2c(-c3ccnc(Nc4ccccc4)n3)c(-c3ccc(F)cc3)nn2n1`, the inhibition in assay [1] is -2.94%; in assay [2], 1.87%; in assay [3] it was 3.22%; in assay [4], 7.93%; in assay [5], 3.36%; in assay [6], 7.63%.
Regarding `CC(=O)Nc1cccc(C#Cc2cncnc2Nc2ccc(OCc3cccc(F)c3)c(Cl)c2)c1`, the inhibition was 1.55% in assay [7]; -1.12% in assay [1]; 1.86% in assay [2]; 4.77% in assay [3]; 7.3% in assay [4]; 3.19% in assay [5]. The inhibition in assay [6] amounted to 8.37%.
`NS(=O)(=O)c1ccc(N/N=C2\C(=O)Nc3ccc4ncccc4c32)cc1`: the inhibition in assay [1] amounted to 2.94%; in assay [2] it was 2.77%; in assay [3] it was 19.4%; in assay [4], 22.2%; in assay [5], 40.4%; in assay [6], 63.2%.
For the compound `N#Cc1c(NC(=O)c2ccc(F)cc2)sc2c1CCCC2`, the inhibition was 1.78% in assay [1]; 0.51% in assay [2]; 0.58% in assay [3]; 1.04% in assay [4]; 1.92% in assay [5]; 5.12% in assay [6].
